According to PubChem BioAssay (NCATS):
Records with an inconclusive call do not appear. Calls of active or inactive are those of the source. Calls come from the whole dose curve; as a rule, active = well fitted curve in the direction sought with a large enough effect; inconclusive = small, poorly fitted or top-dose-only effect, or another doubt; inactive = no such curve, though single readings can be large; an effect the other way counts as inactive or inconclusive.

Experiment: qHTS of pediatric cancer cell lines to identify multiple opportunities for drug repurposing: Primary screen for LAN-5 cells (AID 1347100);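 for activity change, negative = cytotoxic: plate controls were DMSO neutral control for no effect and bortezomib positive control for full effect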
Conditions: LAN-5 neuroblastoma viability, CellTiter-Glo luminescence, 48 h; series mostly up to 46 µM; activity change, negative = cytotoxic: at the top concentration
In short: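 Viability after 48 h compound treatment at 37C, 500-1,000 cells/well, read as ATP luminescence with CellTiter-Glo. Primary screens used 11-point (MIPE, 0.78 nM-46 µM) or 8-point (NPC, 0.59 nM-46 µM) final concentrations; follow-up screens used 11-point dilutions.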
Potency is the fitted concentration of half-maximal effect.

| SMILES | Potency | activity change, negative = cytotoxic |
| --- | --- | --- |
| O=c1[nH]c(=O)n([C@H]2C[C@@H](O)[C@@H](CO)O2)cc1C(F)(F)F | 3.32 µM (active) | – |
| N#CC(=C1Nc2ccccc2S1)c1ccnc(OCc2ccc(CN3CCOCC3)cc2)n1 | 1.48 µM (active) | – |
| C#C[C@]1(O)CC[C@H]2[C@H]3CCc4cc(OC)ccc4[C@H]3CC[C@@]21C | – | -27.1% (inactive) |

Experiment: qHTS of pediatric cancer cell lines to identify multiple opportunities for drug repurposing: Primary screen for BT-12 cells (AID 1347101); note: nearly all actives have a fitted effect of over 25% in size;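 for activity change, negative = cytotoxic: plate controls were DMSO for no effect and bortezomib positive control for full effect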
Conditions: BT-12 viability, CellTiter-Glo luminescence, 48 h; series mostly up to 57.3 µM; activity change, negative = cytotoxic: at the top concentration
In short: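 Cells (500-1,000/well) rested 5 h, then received compounds for 48 h; metabolically active cells were measured by CellTiter-Glo luminescence. Final concentrations spanned up to 46 µM (MIPE, 11-point) or 0.59 nM-46 µM (NPC, 8-point) in primary screens, 11-point in follow-ups.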

| SMILES | Potency | activity change, negative = cytotoxic |
| --- | --- | --- |
| Cc1ccc(NC(=O)c2ccc(CN3CCN(C)CC3)cc2)cc1Nc1nc(-c2cccnc2)cs1 | 21.7 µM (active) | – |
| CC(C)CN(C[C@@H](O)[C@H](Cc1ccccc1)NC(=O)O[C@H]1CO[C@H]2OCC[C@H]21)S(=O)(=O)c1ccc(N)cc1 | 3.85 µM (active) | – |
| CCN(CC)CCCCNc1nc2cc(Cl)c(Cl)cc2nc1-c1ccc(-c2cccs2)s1 | 34.3 µM (active) | – |
| CCOC(=O)[C@H](CCc1ccccc1)N[C@@H](C)C(=O)N1CCCC1C(=O)O (stereo not given in full) | – | 4.49% (inactive) |
| O=c1[nH]nc(OCCCc2ccc(Cl)cc2)c(NCc2cccnc2)c1Br | 27.3 µM (active) | – |
| COc1cc2ncn(-c3cc(OCc4ccccc4S(C)(=O)=O)c(C#N)s3)c2cc1OC | – | -1.94% (inactive) |
| CC(C)C[C@@H](N)[C@H](O)C(=O)N[C@H](C(=O)N[C@H](C(=O)N[C@@H](CC(=O)O)C(=O)O)C(C)C)C(C)C | – | -4.17% (inactive) |
| CN1CCC[C@H]1CCO[C@](C)(c1ccccc1)c1ccc(Cl)cc1 | – | -16.5% (inactive) |
| Cc1cnc(-c2cc(N3CCN(C(=O)CCS(C)(=O)=O)CC3)ncc2Cl)c(C)c1 | – | -6.44% (inactive) |
| CCN(CCO)CCCOc1ccc2c(Nc3cc(CC(=O)Nc4cccc(F)c4)[nH]n3)ncnc2c1 | – | -11.6% (inactive) |
| O=S(=O)(NCCNCC=Cc1ccc(Br)cc1)c1cccc2cnccc12 | 21.7 µM (active) | – |
| CN1CC(=O)N2C(Cc3c([nH]c4ccccc34)[C@H]2c2ccc3c(c2)OCO3)C1=O (stereo not given in full) | – | -16.2% (inactive) |
| CC[C@H](NC(=O)[C@H](C)NC)C(=O)N1C[C@@H](O)C[C@H]1Cc1c(-c2[nH]c3cc(F)ccc3c2C[C@H]2C[C@H](O)CN2C(=O)[C@H](CC)NC(=O)[C@H](C)NC)[nH]c2cc(F)ccc12 | 0.273 µM (active) | – |
| Cc1cccc(Nc2nc(N[C@@H]3CCCC[C@H]3N)ncc2C(N)=O)c1 | 30.6 µM (active) | – |
| C#CCN(C)CC1=Cc2ccccc2Oc2ccccc21 | – | -19.6% (inactive) |
| COc1ccc(-c2ccc3ncc4c(c3c2)n(-c2ccc(N3CCNCC3)c(C(F)(F)F)c2)c(=O)n4C)cn1 | 15.3 µM (active) | – |
| O=c1cc(-c2ccc(O)c(O)c2)oc2cc(O)cc(O)c12 | – | 5.64% (inactive) |
| Cn1c(=O)c(Oc2ccc(F)cc2F)cc2cnc(NC3CCOCC3)nc21 | – | -19.8% (inactive) |
| CN[C@@H]1CN(c2ccc3c(=O)c(C(=O)O)cn(-c4nccs4)c3n2)C[C@@H]1OC | 9.43 µM (active) | – |

| SMILES | Potency | activity change, negative = cytotoxic |
| --- | --- | --- |
| O=C(O)c1nc(=O)[nH]c(=O)[nH]1 | – | -10.7% [at 20.1 µM] (inactive) |
| CCC[C@H](Nc1nc(-c2ccc(NC(=O)NCC)c(OC)c2)ncc1C)c1cccnc1 | 0.0109 µM (active) | – |
| CCCCCCCCCCCCCCCC(=O)O[C@H]1[C@@H](O)[C@@H](O)[C@@H]([C@H](NC(=O)[C@@H]2C[C@@H](CCC)CN2C)[C@H](C)Cl)O[C@@H]1SC | – | -0.5% (inactive) |
| COc1cc2nc(-c3cc(F)ccc3O)nc(N[C@@H]3CNC[C@@H]3C(C)(C)O)c2cc1OC | 27.3 µM (active) | – |
| C[C@@H]1[C@H](C)CC[C@]2(C(=O)O)CC[C@]3(C)C(=CC[C@@H]4[C@@]5(C)CC[C@H](O)C(C)(C)[C@H]5CC[C@]43C)[C@@H]12 | – | 4.77% [at 116 µM] (inactive) |
| CC[C@H]1OC(=O)[C@H](C)[C@@H](O[C@H]2C[C@@](C)(OC)[C@@H](O)[C@H](C)O2)[C@H](C)[C@@H](O[C@@H]2O[C@H](C)C[C@H](N(C)C)[C@H]2O)[C@](C)(O)C[C@H](C)C(=NOCOCCOC)[C@H](C)[C@@H](O)[C@]1(C)O | – | -15.1% (inactive) |
| O=C(NCCCCN1CCOCC1)c1cc2ccccc2o1 | – | -3.17% (inactive) |
| Cc1ccc(S(=O)(=O)Nc2nc3ccccc3nc2Nc2ccc3nsnc3c2)cc1 | 0.0668 µM (active) | – |
| CC(C)(CO)[C@@H](O)C(=O)NCCC(=O)O | – | -1.89% (inactive) |
| CC(C)CNc1ccnc(NCc2csc(-c3ccccc3)n2)n1 | 6.85 µM (active) | – |
| FC(F)(F)c1ccc(C=Cc2nc(COc3ccc(CCCCn4ccnn4)cc3)co2)cc1 | 0.0061 µM (active) | – |
| CC1(C)OC2CC3C4CC(F)C5=CC(=O)C=CC5(C)C4C(O)CC3(C)[C@]2(C(=O)CO)O1 (stereo not given in full) | – | 10.6% (inactive) |
| C[C@H]1O[C@@H](n2cc(F)c(=O)[nH]c2=O)[C@H](O)[C@H]1O | 27.3 µM (active) | – |
| CC(C)N(CCCNC(=O)Nc1ccc(C(C)(C)C)cc1)C[C@H]1O[C@@H](n2cc(Br)c3c(N)ncnc32)[C@H](O)[C@H]1O | 24.3 µM (active) | – |
| CCCCCOC(=O)Nc1nc(=O)n([C@@H]2O[C@H](C)[C@@H](O)C2O)cc1F (stereo not given in full) | – | 1.01% (inactive) |
| O=c1[nH]c(=O)n([C@H]2C[C@@H](O)[C@@H](CO)O2)cc1C(F)(F)F | 10.9 µM (active) | – |
| N#CC(=C1Nc2ccccc2S1)c1ccnc(OCc2ccc(CN3CCOCC3)cc2)n1 | 0.172 µM (active) | – |
| C#C[C@]1(O)CC[C@H]2[C@H]3CCc4cc(OC)ccc4[C@H]3CC[C@@]21C | – | 2.78% (inactive) |
